The whole screen tested about 200,000 compounds, of which about 25 (0.01%) were called active. Inconclusive results (about 23%) are left out. Calls come from the whole dose curve; as a rule, active = well fitted inhibition curve with a large enough effect in the signal ratio, with a control signal flat (not every such curve was filed as active); inconclusive = small, poorly fitted or top-dose-only effect, or effect the other way, or a change in a side signal; inactive = flat fitted curve, though single readings scatter; the % refers to the signal ratio. Only a selection was taken, and actives are over-represented in it overall.
assay: qHTS Assay for Modulators of Lamin A Splicing; conditions: HeLa LMNA splicing GFP/RFP minigene ratio, 48 h; series mostly up to 46 µM; ratio change, negative = inhibition: at the top concentration
From the text: NCGC Assay Overview: Hutchinson-Gilford Progeria Syndrome (HGPS) is a pediatric premature aging disease caused by a spontaneous mutation in the lamin A/C (LMNA) gene. The mutation activates a cryptic splice site in the LMNA pre-mRNA which results in production of a pre-lamin A protein that cannot be processed properly. The mutant protein accumulates in the nucleus and negatively affects numerous cellular functions. Correction of the splicing defect in HGPS patient cells using a targeted oligonucleotide (exo11) leads to reversal of the cellular disease phenotypes. To identify small molecule modulators of aberrant LMNA splicing, a homogenous assay was constructed in HeLa cells that used a GFP containing minigene to report on correction of aberrant splicing in lamin A and a RFP (DsRed2) to report on cell viability, uniformity and nonspecific effects on the assay signal. This assay was adapted to laser-scanning microplate cytometry (Acumen, TTP Labtech) where miniaturization of the assay to a 1,536-well plate format was possible. References: Bowen, W. P.; Wylie, P. G. Application of Laser-Scanning Fluorescence Microplate Cytometry in High Content Screening. Assay Drug Dev Technol 2006;4:209-221. Scaffidi P, Misteli T. Reversal of the cellular phenotype in the premature aging disease Hutchinson-Gilford progeria syndrome. Nat.
NCGC Assay Protocol Summary: Reagents/Controls: Stable clones expressing DsRed2 and lamin A-EGFP were generated by Cell and Molecular Technologies in S3 HeLa cells. HeLa cells were prepared for the assay when they were 70-90% confluent. The cells were counted and resuspended in Opti-MEM I (no phenol red; Gibco), 2% FBS, 1% penicillin/ streptomycin (Gibco) at concentration of 120 cells/uL concentration. The suspension was passed through a Falcon basket filter with pore size 40um (Beckton Dickson). Control titrations: column […] 1536-well plate contained a sixteen point titration (1:2 dilutions) in duplicate of ancitabine (Sigma: A8598) beginning at 40 uM final concentration. Column 2 contained a sixteen point titration (1:2 dilutions) of cycloheximide beginning at 1.4 mM final concentration. Column 3 contained ancitabine at 40 uM and column 4 contained was the vehicle control (0.5% DMSO final concentration). Assay Steps: 5 uL of HeLa cells were plated in Aurora LoBase black clear bottom (cyclic-olefin polymer) 1536-well plates at a final density of 600 cells/well. Controls and library compounds were added with a 1536-well pin array using the Kalypsys pin-tool. The plates were then incubated for 48 hrs in a cell-culture incubator (37 °C; 5% CO2, 98% humidity). Following incubation the plates were read on the Acumen Explorer using the 488 nm laser. Data was collected on objects between 10 and 100 um in size. Cell objects were defined by a 15 um width x 10 um depth filter. The ratio of the total object intensity in PMT1 (500-530 nm emission; GFP) over PMT3 (575-640 nm emission; RFP) was calculated for analysis. Keywords: NIH Roadmap, MLSCN, MLI, MLSMR, qHTS, NCGC, lamin A, Progeria, RNA splicing.
% is set by controls: 0 for no effect and ±100 for the full control effect; potency is the fitted concentration of half-maximal effect.

Ratio change, negative = inhibition, inactive:
N#C/C(=C(\O)C(F)(F)F)c1nnc2n1CCCCC2 -13.7%
CN1CCN(C(CNC(=O)c2ccccc2F)c2ccc3c(c2)OCO3)CC1 (configuration not stated) -2.99%
CCOc1cc(C(=O)Nc2nnc3n2CCS3)cc(OCC)c1OCC -0.322%
COc1ccc(-c2cn3cccnc3n2)cc1 9.89%
O=C(CC1C(=O)NCCN1Cc1ccc(-c2ccccc2)cc1)NCc1ccncc1 (configuration not stated) 13.2%
CCOc1ccccc1N1CCN(C(=O)COc2ccc3c(C)cc(=O)oc3c2)CC1 -7.5%
COc1cc2c(C(=O)N3CCN(C)CC3)c(CSc3ccccc3)n(C)c2cc1Br -21.8%
COc1ccc(Cc2n[nH]c(=S)n2NC(=O)Nc2ccc(C)cc2)cc1 21.5%
Cc1ccc(C)c(N2CCN(S(=O)(=O)c3ccc4c(c3)C(C(C)C)C(=O)N4)CC2)c1 (configuration not stated) -10.7%
COC(=O)C(C)NC(=O)COc1ccc2ccccc2c1 (configuration not stated) 4.35%
COc1ccc(CNS(=O)(=O)c2cc3c4c(c2)CCN4C(=O)CC3)cc1 -8.87%
C/C(Cn1nnc2ccccc21)=N\OC(=O)c1cc(F)c(F)cc1Cl 0.235%
Cc1ccc(C2CC(c3cccc(NS(C)(=O)=O)c3)=NN2S(C)(=O)=O)cc1 (configuration not stated) -2.59% [at 9.22 µM]
Cc1cccc(Oc2c([N+](=O)[O-])c(=O)n(C)c3ccccc23)c1 4.53%
Cc1cccc(N2CCN(C(=O)CCSCc3ccccc3F)CC2)c1C -21.7%
COc1cccc(NC(=O)C(=O)NCC(c2ccc3c(c2)OCO3)N2CCN(C)CC2)c1 (configuration not stated) 2.28%
O=C(CCSCc1cccc(F)c1)NCc1ccccc1 30.8%
Cc1cccc(NC(=O)c2cc([N+](=O)[O-])ccc2N2CCN(C)CC2)c1 -17.1%
CCc1ccc(NC(=O)c2nn(-c3ccc(C)cc3)c(=O)n(C)c2=O)cc1 -1.99%
COc1ccc(NC(=O)N2CCCn3nc(C)cc32)cc1OC 6.06%
Cc1ccc2c(c1)C1CN(C)CCC1N2C(=S)Nc1ccc(OC(F)F)cc1 (configuration not stated) -22.6%
COc1ccc(CNC(=O)COCc2cc(-c3cccs3)on2)cc1OC 6.21%
CCN(Cc1ccccc1)S(=O)(=O)c1ccc2c(c1)CCCN2C(C)=O -0.194%
Cc1ccc(-n2nc(C)c3c(C)cc(=O)n(CC(=O)Nc4ccc(C(C)C)cc4)c32)cc1 -0.422%
CC(C)(C)NC(=O)COC(=O)c1cc(Cl)ccc1[N+](=O)[O-] -6.76%
CCOC(=O)c1c(-c2cccc(N)c2)cn2ccccc12 7.28%
OC(COc1ccc(CN2CCSCC2)cc1)CN1CCCCC1 (configuration not stated) 13.6%
CN1CCN(/N=C2/C(=O)Nc3ccc([N+](=O)[O-])cc32)CC1 0.722%
CC(C)(C)NC(=O)Cn1cnc2cc([N+](=O)[O-])ccc2c1=O -2.83%
Cc1ccc(CSc2nc3cccnc3n2Cc2ccc(C(=O)NC3CC3)cc2)cc1 11%
Cc1ccc(S(=O)(=O)CC(=O)Nc2c(C)n(C)n(-c3ccccc3)c2=O)cc1 8.54%
O=[N+]([O-])c1cc([N+](=O)[O-])c2cccnc2c1O 1.6%
CCCNC(=O)CCC(=O)N1Cc2ccccc2Oc2ncccc21 8.53%
CCOCCc1nn2c(=O)cc(COC(=O)CNC(=O)c3ccc(C(C)(C)C)cc3)nc2s1 7.84%
CC(C)CCNC(=O)CSc1nc2ccccc2nc1Cc1ccc(Cl)cc1 -3.3%
Cc1cnc(C(=O)OCC(=O)N2CCc3ccccc32)cn1 1.94% [at 9.22 µM]
CSc1nc2c(c(=O)[nH]1)C(c1cccc(Cl)c1Cl)CC(=O)N2 (configuration not stated) -8.67% [at 9.22 µM]
CCN1CCN(CCCNC(=O)c2ccc3c(c2)sc2nc(-c4ccc(OC)cc4)cn23)CC1 20.5%
Cc1c(CCOC(=O)c2cc([N+](=O)[O-])ccc2Cl)sc[n+]1CCCCS(=O)(=O)[O-] 11.9%
COCCNC(=O)c1ccc(-n2c(SCc3cccnc3)nc3ccccc3c2=O)cc1 2.39%
CC1(C)CC(CNCCC(c2ccc(F)cc2)c2ccco2)CCO1 (configuration not stated) -16.6%
COc1cccc(CN(C)CC(=O)Nc2ccccc2C(=O)Nc2ccccc2)c1 -9.51%
COc1cc(/C=C/C(=O)OCC(=O)N2CCOCC2)ccc1OCC#N -0.73%
CCOC(=O)c1c(SCC(=O)Nc2cccc(C)c2C)nc(=O)[nH]c1C -5.72%
CC(=O)c1ccc(NC(=O)CSc2nc(-c3ccccc3F)nc3c2c(=O)n(C)c(=O)n3C)cc1 -9.49%
CCCN(CCC)CCNC(=O)c1ccc2c(c1)NC(=O)C(CS(=O)(=O)Cc1cccc(Br)c1)N2 (configuration not stated) -3.12%
Cc1ccc(COc2ccc(C(=O)NN)cc2)cc1 -2.54%
CCc1ccc(NS(=O)(=O)c2ccc3[nH]cc(C(=O)NCCc4cccc(C)c4)c(=O)c3c2)cc1 -2.18%
CC(=O)Nc1cccc(NC(=O)c2c(-c3ccccc3)noc2C)c1 -4.51% [at 46.1 µM]
O=C1COc2ccc(C(=O)COC(=O)C3CC(O)CN3S(=O)(=O)c3ccc(Cl)cc3)cc2N1 (configuration not stated) -23.2%
Cc1ccsc1C1C(C#N)=C(N)OC2=C1C(=O)CC(C)(C)C2 (configuration not stated) 3.22% [at 9.22 µM]

Potency, active:
Cn1sc(=O)c2cc(S(=O)(=O)NC3CC3)ccc21 11.2 µM

Source: PubChem BioAssay AID1487 (National Center for Advancing Translational Sciences (NCATS), 2009)
